Measurements from PubChem BioAssay.
Records with an inconclusive call do not appear. Calls of active or inactive are those of the source. Rule as the data show it, unless noted: active = response above about 15%; inactive = the rest.

Tests used:
[1] = yeast TOR pathway RPL19A-GFP modulators, primary screen, cell-based, S. cerevisiae, multiplex flow cytometry (AID 1862; in the data active = percent of DMSO control GFP below about 86%;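 also: lower values mimic rapamycin by blocking the RPL19A rise seen in DMSO cells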); conditions: S. cerevisiae RPL19A-GFP strain, flow cytometry fluorescence, 3 h; at 10 µM; stronger effect = lower value
[2] = modulators of MEP2-GFP levels in yeast, primary screen, S. cerevisiae, multiplex flow cytometry (AID 1867;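 active = GFP response, as percent of the DMSO control, above the screen-wide mean plus 3 SD, about 139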;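 also: median GFP channel fluorescence of barcode-gated MEP2-GFP cells measured by flow cytometry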); conditions: S. cerevisiae MEP2-GFP strain, 3 h, at 10 µM, stronger effect = higher value, 100% means same as DMSO wells
[3] = modulators of CIT2-GFP expression in yeast, primary screen, S. cerevisiae, GFP fusion, multiplex flow cytometry (AID 1870;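 active = percent response above a set limit, the screen-wide mean plus 3 SD, cut at about 130% in these data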;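 also: barcoded CIT2-GFP strain pooled with four other GFP strains with rapamycin as positive control; median GFP fluorescence per well over plate mean of DMSO wells so 100% = DMSO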); conditions: 3 h, at 10 µM, stronger effect = higher value
[4] = modulators of LAP4-GFP expression in yeast, primary screen, S. cerevisiae, multiplex flow cytometry (AID 1873;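 active = GFP signal, as percent of the solvent control, above the screen mean plus 3 SD, about 149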); conditions: 3 h, at 10 µM, stronger effect = higher value
[5] = modulators of AGP1-GFP expression in yeast TOR pathway, primary screen, cell-based, multiplex flow cytometry, S. cerevisiae (AID 1887;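 active = GFP signal above the screen-wide mean plus 3 SD, that is over about 124.5% of the solvent control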;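 also: AGP1-GFP fusion strain of S. cerevisiae within a five-strain barcoded multiplex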); conditions: 3 h, at 10 µM, stronger effect = higher value
[6] = inhibitors of CD8+ T cell-vesicle binding, pilot screen, LFA-1/ICAM-1 modulator project, MLPCN validation set, flow cytometry (AID 2523;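 active = response below a set limit, under 55% cells CD8-positive and vesicle-bound, and CD8 cells' 90th-percentile brightness under 279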;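 as to vesicle binding response: mean PE anti-B7-1 fluorescence of CD8+ cells relative to row control; 100% = QL9-loaded vesicles with DMSO vehicle in the same plate row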); conditions: 2C mouse CD8+ T cells, at 7 µM, stronger effect = lower value; double positive events: measured here: CD8+/vesicle+ event percentage
[7] = biological target: Integrin beta-1 (Homo sapiens) + Integrin alpha-4 (Homo sapiens) (UniProt P13612+P05556); experiment: inhibition of HUTS-21 binding to VLA-4, pilot screen, VLA-4 allosteric modulator project, U937 cells, HUTS-21 mAb, flow cytometry, validation set (AID 2674;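 active = inhibition above 50%, about 3 SD of the validation set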;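 also: antibody binding induced by the VLA-4 ligand LDV present at three times its Kd; 0% = LDV ligand with antibody and no compound and 100% = antibody without LDV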); conditions: HUTS-21 LIBS mAb binding, at 6.7 µM, stronger effect = higher value, binding induced by LDV ligand
Integrin beta-1 (Homo sapiens) + Integrin alpha-4 (Homo sapiens), sequence (P05556 whole entry, looked up): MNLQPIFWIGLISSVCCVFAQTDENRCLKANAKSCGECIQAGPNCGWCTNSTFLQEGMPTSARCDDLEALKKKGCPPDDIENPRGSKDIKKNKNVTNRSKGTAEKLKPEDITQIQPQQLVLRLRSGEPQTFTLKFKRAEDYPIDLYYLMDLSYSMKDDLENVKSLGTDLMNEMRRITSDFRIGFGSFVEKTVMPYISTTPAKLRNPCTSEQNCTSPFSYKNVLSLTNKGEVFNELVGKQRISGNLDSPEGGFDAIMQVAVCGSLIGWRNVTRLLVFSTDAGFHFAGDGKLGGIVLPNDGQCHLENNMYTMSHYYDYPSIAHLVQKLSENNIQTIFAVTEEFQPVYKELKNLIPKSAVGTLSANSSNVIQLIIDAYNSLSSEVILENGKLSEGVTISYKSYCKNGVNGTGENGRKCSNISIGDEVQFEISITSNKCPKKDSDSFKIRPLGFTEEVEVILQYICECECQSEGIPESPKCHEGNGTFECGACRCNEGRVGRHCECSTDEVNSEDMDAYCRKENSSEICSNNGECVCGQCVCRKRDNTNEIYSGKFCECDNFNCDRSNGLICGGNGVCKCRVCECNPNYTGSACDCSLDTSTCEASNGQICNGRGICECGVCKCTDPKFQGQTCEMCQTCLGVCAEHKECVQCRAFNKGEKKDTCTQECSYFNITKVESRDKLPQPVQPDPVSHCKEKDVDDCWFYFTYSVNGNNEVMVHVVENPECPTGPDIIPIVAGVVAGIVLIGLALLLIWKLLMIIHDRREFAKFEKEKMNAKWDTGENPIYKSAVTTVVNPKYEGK
Integrin beta-1 (Homo sapiens) + Integrin alpha-4 (Homo sapiens), sequence (P13612 whole entry, looked up): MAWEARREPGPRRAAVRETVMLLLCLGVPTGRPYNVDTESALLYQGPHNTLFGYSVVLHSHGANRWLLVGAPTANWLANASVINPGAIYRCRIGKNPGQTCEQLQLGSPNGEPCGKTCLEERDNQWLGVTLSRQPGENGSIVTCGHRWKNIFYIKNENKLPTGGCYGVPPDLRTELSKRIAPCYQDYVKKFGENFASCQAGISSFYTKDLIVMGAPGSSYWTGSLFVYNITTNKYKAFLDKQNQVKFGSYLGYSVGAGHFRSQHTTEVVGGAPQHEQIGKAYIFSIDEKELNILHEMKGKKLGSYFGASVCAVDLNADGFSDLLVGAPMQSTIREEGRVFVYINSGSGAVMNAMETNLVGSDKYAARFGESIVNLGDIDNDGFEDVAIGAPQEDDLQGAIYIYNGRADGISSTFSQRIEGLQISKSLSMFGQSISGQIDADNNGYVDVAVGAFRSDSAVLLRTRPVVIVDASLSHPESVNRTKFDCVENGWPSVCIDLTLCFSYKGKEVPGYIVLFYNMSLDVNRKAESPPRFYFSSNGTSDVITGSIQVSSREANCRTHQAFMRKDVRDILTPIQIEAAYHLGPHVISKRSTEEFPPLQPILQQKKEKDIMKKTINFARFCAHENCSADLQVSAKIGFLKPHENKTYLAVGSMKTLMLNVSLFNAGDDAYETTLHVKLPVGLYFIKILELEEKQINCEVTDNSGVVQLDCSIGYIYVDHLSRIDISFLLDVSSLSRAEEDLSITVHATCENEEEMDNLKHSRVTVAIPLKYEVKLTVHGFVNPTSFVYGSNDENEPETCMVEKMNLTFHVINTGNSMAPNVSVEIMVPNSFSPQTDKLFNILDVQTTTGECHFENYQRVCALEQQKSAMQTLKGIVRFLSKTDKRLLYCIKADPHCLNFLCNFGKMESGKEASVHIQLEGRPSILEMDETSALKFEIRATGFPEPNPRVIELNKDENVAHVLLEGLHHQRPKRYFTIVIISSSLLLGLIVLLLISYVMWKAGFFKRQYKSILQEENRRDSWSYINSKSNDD

[8] = superoxide lowering in aged yeast cells, pilot screen, validation compound set (AID 2706;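 active = superoxide response below 65% of plate, a cut near 3 SD across the whole screen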;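 also: yeast exposed to compound for one week at 30 degrees C before staining; 100% = mean of all compound wells on the same plate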); conditions: S. cerevisiae aging, superoxide DHE fluorescence; at 10 µM, stronger effect = lower value
[9] = biological target: Beta-adrenergic receptor kinase 1 (Homo sapiens) (UniProt P25098); experiment: GRK2 binders displacing RNA aptamer, biochemical, validation, human GRK2, bead flow cytometry (AID 488806;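 active = aptamer binding inhibition above 30%, about 3 SD of noise from non-fluorescent compounds; inactive = inhibition at or below 30%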); conditions: bead-bound GRK2, FAM-aptamer displacement, at 10 µM, stronger effect = higher value
Beta-adrenergic receptor kinase 1 (Homo sapiens), sequence (P25098 whole entry, looked up): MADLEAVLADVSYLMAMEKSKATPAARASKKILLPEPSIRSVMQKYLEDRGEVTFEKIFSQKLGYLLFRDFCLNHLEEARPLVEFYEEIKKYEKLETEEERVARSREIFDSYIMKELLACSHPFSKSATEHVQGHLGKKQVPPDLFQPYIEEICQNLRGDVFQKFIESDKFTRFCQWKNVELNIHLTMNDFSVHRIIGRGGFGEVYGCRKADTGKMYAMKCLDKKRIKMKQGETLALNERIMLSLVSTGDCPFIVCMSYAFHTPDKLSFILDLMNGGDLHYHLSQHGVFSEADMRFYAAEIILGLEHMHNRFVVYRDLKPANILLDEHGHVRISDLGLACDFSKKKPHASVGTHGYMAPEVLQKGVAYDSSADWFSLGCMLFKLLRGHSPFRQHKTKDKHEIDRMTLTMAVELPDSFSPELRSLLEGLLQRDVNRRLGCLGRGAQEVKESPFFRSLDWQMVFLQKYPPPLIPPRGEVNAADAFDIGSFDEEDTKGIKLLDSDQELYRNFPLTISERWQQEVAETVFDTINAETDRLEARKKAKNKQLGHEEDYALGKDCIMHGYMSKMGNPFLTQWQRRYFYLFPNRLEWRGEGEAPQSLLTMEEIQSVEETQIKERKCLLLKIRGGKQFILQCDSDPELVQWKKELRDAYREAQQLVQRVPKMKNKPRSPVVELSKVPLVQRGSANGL

[10] = biological target: AP-2 complex subunit beta (Homo sapiens) (UniProt P63010); experiment: inhibitors of arrestin peptide binding to AP2, pilot screen, biochemical, validation set, GST-AP2 beads, flow cytometry (AID 504541;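 active = inhibition above 54%, about 3 SD of non-fluorescent compounds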;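 also: AP2 carries R879A mutation and is captured from E. coli lysate; bead-bound FITC arrestin peptide fluorescence measuring arrestin peptide binding to AP2; 0% = DMSO wells and 100% = excess unlabeled arrestin peptide control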); conditions: FITC arrestin peptide, at 10 µM, stronger effect = higher value, AP2 beta2 appendage fragment, R879A mutant
AP-2 complex subunit beta (Homo sapiens), sequence (P63010 whole entry, looked up, the tested form may be a part, one chain of several): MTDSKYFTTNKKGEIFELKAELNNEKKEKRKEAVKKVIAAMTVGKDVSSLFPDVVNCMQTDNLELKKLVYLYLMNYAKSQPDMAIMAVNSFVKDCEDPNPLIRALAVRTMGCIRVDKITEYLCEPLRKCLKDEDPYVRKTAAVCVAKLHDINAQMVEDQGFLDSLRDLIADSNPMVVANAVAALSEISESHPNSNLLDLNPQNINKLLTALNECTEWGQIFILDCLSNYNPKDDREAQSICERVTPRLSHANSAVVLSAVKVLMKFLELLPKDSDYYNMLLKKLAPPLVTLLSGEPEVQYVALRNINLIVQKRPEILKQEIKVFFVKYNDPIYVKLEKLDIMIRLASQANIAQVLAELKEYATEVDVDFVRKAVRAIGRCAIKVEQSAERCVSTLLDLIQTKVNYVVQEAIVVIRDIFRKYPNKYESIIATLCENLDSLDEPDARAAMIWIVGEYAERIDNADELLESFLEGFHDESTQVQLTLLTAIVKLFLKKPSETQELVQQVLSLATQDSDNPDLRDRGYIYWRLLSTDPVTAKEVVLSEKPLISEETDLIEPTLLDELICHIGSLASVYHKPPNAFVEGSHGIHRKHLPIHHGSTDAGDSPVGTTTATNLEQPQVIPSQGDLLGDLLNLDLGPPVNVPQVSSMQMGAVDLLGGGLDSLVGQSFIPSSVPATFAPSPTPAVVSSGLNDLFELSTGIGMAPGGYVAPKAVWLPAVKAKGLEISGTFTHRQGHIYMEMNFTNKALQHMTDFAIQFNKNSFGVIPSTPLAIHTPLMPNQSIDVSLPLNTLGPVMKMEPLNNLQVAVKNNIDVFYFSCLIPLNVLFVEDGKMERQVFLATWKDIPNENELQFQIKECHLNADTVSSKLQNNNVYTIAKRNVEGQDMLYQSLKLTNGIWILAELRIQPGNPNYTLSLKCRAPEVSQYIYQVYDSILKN

[11] = yeast V-ATPase proton transport modulators, S. cerevisiae, pHLuorin, HTS validation (AID 504600);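 also: plate controls were DMSO for no effect and reference compound for full effect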; conditions: S. cerevisiae pHLuorin cytosolic pH, at 10 µM, stronger effect = higher value
[12] = test system: anti-desmoglein-3 scFv antibody binding to human DSG3; experiment: inhibitors of anti-DSG3 scFv binding to DSG3, pilot screen, biochemical, validation compound set, bead-based, flow cytometry (AID 588368;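 active = binding below the plate cutoff, the plate median minus 3 SD, with a reading above zero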;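 also: signal is the median channel fluorescence of bead-bound GFP antibody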); conditions: Protein G beads, DSG3-Fc, scFv-GFP binding, at 10 µM, stronger effect = lower value
[13] = inhibitors of fungal efflux pumps CDR1, CDR2, MDR1, pilot screen, validation compound set, multiplex, phenotypic (AID 588506;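 active = efflux inhibition above 0.42, the validation set average plus 4 SD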;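 also: Nile Red retained in cells so higher fluorescence means more efflux inhibition; 0 = negative control wells and 1 = enniatin B 25 µM full block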); conditions: S. cerevisiae pump-expressing triplex, Nile Red efflux flow cytometry; at 10 µM; stronger effect = higher value; the pumps come from Candida albicans
[14] = biological target: ATP-binding cassette sub-family B member 6 (Homo sapiens) (UniProt Q9NP58); experiment: ABCB6 transporter inhibitors, pilot screen, K562-ABCB6 cells, flow cytometry, validation set (AID 588550;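 active = inhibition above the screen-wide mean plus 3 SD, about 51%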;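 also: 0% = DMSO wells and 100% = benzethonium chloride 70 µM positive control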); conditions: K562-ABCB6 porphyrin accumulation, 1 h, at 10 µM, stronger effect = higher value
ATP-binding cassette sub-family B member 6 (Homo sapiens), sequence (Q9NP58 whole entry, looked up): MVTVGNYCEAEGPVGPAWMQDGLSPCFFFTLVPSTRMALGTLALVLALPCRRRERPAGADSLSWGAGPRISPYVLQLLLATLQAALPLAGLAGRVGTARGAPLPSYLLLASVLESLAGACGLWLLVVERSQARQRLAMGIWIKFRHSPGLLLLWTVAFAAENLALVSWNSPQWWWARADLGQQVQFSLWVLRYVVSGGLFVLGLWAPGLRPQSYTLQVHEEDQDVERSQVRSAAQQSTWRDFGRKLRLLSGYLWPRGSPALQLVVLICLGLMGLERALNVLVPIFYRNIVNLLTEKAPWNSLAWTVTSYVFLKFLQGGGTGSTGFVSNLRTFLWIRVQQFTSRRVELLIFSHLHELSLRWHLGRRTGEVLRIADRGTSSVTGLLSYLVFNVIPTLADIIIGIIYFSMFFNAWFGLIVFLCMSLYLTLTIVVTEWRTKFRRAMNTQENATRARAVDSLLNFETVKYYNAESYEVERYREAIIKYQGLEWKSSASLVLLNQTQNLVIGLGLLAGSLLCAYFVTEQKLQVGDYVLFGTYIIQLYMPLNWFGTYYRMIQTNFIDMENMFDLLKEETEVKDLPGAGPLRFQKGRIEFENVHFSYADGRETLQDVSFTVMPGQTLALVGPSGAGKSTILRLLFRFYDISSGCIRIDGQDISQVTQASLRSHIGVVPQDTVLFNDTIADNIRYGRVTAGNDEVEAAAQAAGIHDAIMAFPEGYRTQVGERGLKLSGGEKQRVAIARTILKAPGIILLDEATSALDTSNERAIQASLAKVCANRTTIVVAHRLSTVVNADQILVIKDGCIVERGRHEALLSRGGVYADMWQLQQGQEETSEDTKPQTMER

[15] = promoters of myeloid differentiation in arrested cells, primary screen, cell-based, GFP/MAC1 double positive, flow cytometry, validation set (AID 588685;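 active = differentiation response of at least 50%, scaled between solvent and reference control, from cells with both markers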;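 also: compound exposure lasts four days before antibody staining and flow analysis; 0% = DMSO wells and 100% = 5 µM fulvestrant positive control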); conditions: ER-HoxA9 marrow cells, stronger effect = higher value, normalized: vehicle 0, fulvestrant 100
[16] = biological target: Beta-2 adrenergic receptor (Homo sapiens) (UniProt P07550); experiment: beta2AR agonists driving receptor internalization, pilot screen, cell-based, FAP fluorogen, flow cytometry, validation set (AID 504459;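 active = percent response above 42, roughly 3 SD of non-fluorescent test compounds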;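 also: agonist-driven loss of surface beta2AR via internalization measured by FAP dye flow cytometry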); conditions: Am2.2-beta2AR cells, FAP surface receptor flow cytometry; at 10 µM; stronger effect = higher value
Beta-2 adrenergic receptor (Homo sapiens), sequence (P07550 whole entry, looked up): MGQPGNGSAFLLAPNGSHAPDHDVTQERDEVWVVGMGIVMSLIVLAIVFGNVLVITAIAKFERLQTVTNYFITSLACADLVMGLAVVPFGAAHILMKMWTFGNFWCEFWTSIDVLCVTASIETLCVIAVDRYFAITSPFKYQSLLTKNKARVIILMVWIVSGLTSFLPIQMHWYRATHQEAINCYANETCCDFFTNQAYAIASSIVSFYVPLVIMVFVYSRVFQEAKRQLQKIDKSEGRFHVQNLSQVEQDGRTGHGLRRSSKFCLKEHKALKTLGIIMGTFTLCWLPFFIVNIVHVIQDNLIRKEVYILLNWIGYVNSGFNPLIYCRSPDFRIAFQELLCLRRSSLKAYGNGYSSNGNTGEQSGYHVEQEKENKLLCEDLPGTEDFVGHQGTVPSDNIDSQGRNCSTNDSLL

COc1cccc2c1C(=O)O/C2=C/c1ccc2c(c1)OCO2
inactive: percent of DMSO control GFP [1] 95.2% | GFP response vs DMSO [2] 103% | percent response of DMSO control [3] 93% | GFP response vs DMSO [4] 92.3% | GFP response, % of DMSO [5] 83.8% | vesicle binding response [6] 177% | inhibition [7] -3.04% | superoxide response (% of plate) [8] 106% | aptamer binding inhibition [9] 1% | inhibition [10] -5.67% | response [11] -7.76% | binding (% of control) [12] 99.8% | efflux inhibition (fraction of control) [13] -0.35 | inhibition [14] 8% | differentiation response [15] -24.4%
64.2%: double positive events [6]

CCOC(=O)c1cccc(C(=O)OCC)n1
inactive: percent of DMSO control GFP [1] 102% | GFP response vs DMSO [2] 98.3% | percent response of DMSO control [3] 100% | GFP response vs DMSO [4] 84.1% | GFP response, % of DMSO [5] 95.7% | vesicle binding response [6] 28.3% | inhibition [7] -2.53% | aptamer binding inhibition [9] 0% | response [16] -0.16% | inhibition [10] 5.21% | response [11] -1.45% | binding (% of control) [12] 103% | inhibition [14] 5% | differentiation response [15] 29.6%
62.1%: double positive events [6]
active: efflux inhibition (fraction of control) [13] 0.68

O=C(Nc1ccc(Oc2c(F)c(F)c(F)c(F)c2F)cc1)OC1CCN2Cc3ccccc3N=C12 (centres undefined)
inactive: percent of DMSO control GFP [1] 107% | GFP response vs DMSO [2] 105% | percent response of DMSO control [3] 97.9% | GFP response vs DMSO [4] 98.4% | GFP response, % of DMSO [5] 96.4% | vesicle binding response [6] 123% | inhibition [7] -184% | superoxide response (% of plate) [8] 85.7% | aptamer binding inhibition [9] 0% | response [11] -2.8% | binding (% of control) [12] 98.8% | inhibition [14] 1%
active: efflux inhibition (fraction of control) [13] 1.47 | differentiation response [15] 70.8%
53.8%: double positive events [6]

COc1ccc2nc(NC(=O)Nc3ccccc3)sc2c1
50.6%: double positive events [6]
active: response [11] 70.8%
inactive: percent of DMSO control GFP [1] 105% | GFP response vs DMSO [2] 96.9% | percent response of DMSO control [3] 111% | GFP response vs DMSO [4] 89.3% | GFP response, % of DMSO [5] 96% | vesicle binding response [6] 173% | inhibition [7] 10% | superoxide response (% of plate) [8] 92.7% | aptamer binding inhibition [9] -1% | inhibition [10] 0.98% | binding (% of control) [12] 95.7% | efflux inhibition (fraction of control) [13] -0.47 | inhibition [14] 1% | differentiation response [15] -22.8%

COc1ccc2[nH]cc(CCNC(=O)C3CCCNC3=O)c2c1 (centres undefined)
inactive: percent of DMSO control GFP [1] 103% | GFP response vs DMSO [2] 97.9% | percent response of DMSO control [3] 104% | GFP response vs DMSO [4] 104% | GFP response, % of DMSO [5] 105% | vesicle binding response [6] 218% | inhibition [7] -2.11% | superoxide response (% of plate) [8] 100% | aptamer binding inhibition [9] -7% | inhibition [10] -18.5% | response [11] 2.02% | binding (% of control) [12] 103% | efflux inhibition (fraction of control) [13] -0.24 | inhibition [14] 7% | differentiation response [15] 6.26%
57.5%: double positive events [6]

CN(C)CCOC(C)(c1ccccc1)c1ccccn1 (centres undefined)
63.3%: double positive events [6]
inactive: percent of DMSO control GFP [1] 100% | GFP response vs DMSO [2] 104% | percent response of DMSO control [3] 93.1% | GFP response vs DMSO [4] 83.5% | GFP response, % of DMSO [5] 93.7% | vesicle binding response [6] 129% | inhibition [7] -1.49% | aptamer binding inhibition [9] 2% | response [16] 2.25% | inhibition [10] 13.9% | response [11] -1.19% | binding (% of control) [12] 106% | inhibition [14] 6% | differentiation response [15] 13.9%
active: efflux inhibition (fraction of control) [13] 0.74

COc1cccc(C2CCCN2Cc2nc(CCC(C)C)no2)c1 (centres undefined)
54.6%: double positive events [6]
inactive: percent of DMSO control GFP [1] 101% | GFP response vs DMSO [2] 116% | percent response of DMSO control [3] 103% | GFP response vs DMSO [4] 109% | GFP response, % of DMSO [5] 101% | vesicle binding response [6] 135% | inhibition [7] -9.57% | superoxide response (% of plate) [8] 102% | aptamer binding inhibition [9] 0% | inhibition [10] 5.57% | response [11] 3.31% | binding (% of control) [12] 104% | efflux inhibition (fraction of control) [13] 0.25 | inhibition [14] 8% | differentiation response [15] 4.64%

Cc1ccc2c(c1)C(O)(c1c(C)[nH]c3ccccc13)C(=O)N2 (centres undefined)
inactive: percent of DMSO control GFP [1] 98.6% | GFP response vs DMSO [2] 97.9% | percent response of DMSO control [3] 106% | GFP response vs DMSO [4] 96.4% | GFP response, % of DMSO [5] 90.1% | vesicle binding response [6] 259% | inhibition [7] -4.9% | superoxide response (% of plate) [8] 98.1% | aptamer binding inhibition [9] -1% | inhibition [10] -11.2% | response [11] -5.66% | binding (% of control) [12] 102% | efflux inhibition (fraction of control) [13] 0.1 | inhibition [14] 5% | differentiation response [15] -34.1%
57.8%: double positive events [6]

CCc1cc2c(=O)c(-c3ccc(F)cc3)c(C)oc2cc1OCC(=O)O
active: efflux inhibition (fraction of control) [13] 0.43
70.6%: double positive events [6]
inactive: percent of DMSO control GFP [1] 107% | GFP response vs DMSO [2] 98.3% | percent response of DMSO control [3] 104% | GFP response vs DMSO [4] 88.1% | GFP response, % of DMSO [5] 100% | vesicle binding response [6] 168% | inhibition [7] 6.81% | aptamer binding inhibition [9] -3% | response [16] -3.44% | inhibition [10] -6.22% | response [11] 0.76% | binding (% of control) [12] 104% | inhibition [14] -6% | differentiation response [15] 30.5%

Clc1ccccc1CN1CCc2sccc2C1
active: inhibition [10] 59.3%
64.6%: double positive events [6]
inactive: percent of DMSO control GFP [1] 100% | GFP response vs DMSO [2] 104% | percent response of DMSO control [3] 99.6% | GFP response vs DMSO [4] 118% | GFP response, % of DMSO [5] 119% | vesicle binding response [6] 233% | inhibition [7] 6.55% | superoxide response (% of plate) [8] 87.2% | aptamer binding inhibition [9] -1% | response [11] 0.39% | binding (% of control) [12] 102% | efflux inhibition (fraction of control) [13] 0 | inhibition [14] 0% | differentiation response [15] -4.99%
